Drawing on PubChem BioAssay AID463173 (ICCB-Longwood Screening Facility, Harvard Medical School, 2010), this text covers survival for 86 molecules.

Among all 52,000 compounds or so, about 4,300 (8.3%) were called active. The sample as a whole holds a higher share of actives than the screen did. A number with no mark means an inactive call. No stated cut-off is given here; in the data, active means survival mostly below about 52% (no sharp cut-off); inactive means mostly above about 56%.

In the test the test system is DeltatarO mutant. Put plainly: S. aureus survival, RN4220 and DeltatarO strains – OD600, teichoic acid synthesis inhibitors, primary screen (AID 463173). As to conditions: S. aureus RN4220 wild type/DeltatarO growth, OD600, 18 h, active compounds read low, screened at 18.75 µg/mL (by protocol).
Regarding `COc1ccccc1OCC(=O)NCC(c1ccc(Cl)cc1)N1CCCCC1` (stereo unspecified), the survival was 61%. Under `CC(=O)N1C(=O)/C(=C2\SC(=S)N(C(C)C(=O)O)C2=O)c2ccccc21` (stereo unspecified) stands 112%; under `COc1cccc(N2CCN(C(=O)c3ccc4nc(N5CCC(C)CC5)sc4c3)CC2)c1`, 62%; under `CN(C(=O)CSc1nc2ccccc2n1CC(=O)NCc1ccc(F)cc1)c1ccc(F)cc1`, 128%.

On to `CCC1CN(C(=O)N2CCC(C(=O)NCc3ccco3)CC2)c2ccccc2O1` (stereo unspecified), for which the survival was 66%. `COC(=O)c1ccc(C2c3c(-c4ccccc4O)n[nH]c3C(=O)N2Cc2cccnc2)cc1` (stereo unspecified): the survival is 72%. Under `CN(C)C(=O)c1ccc(NC(=O)Cn2nc(-c3ccccc3)c3ccccc3c2=O)cc1` stands 39% (active); under `CCOCCCN(Cc1ccco1)C(=O)c1cc2c(s1)-c1c(C)cccc1OC2`, -3% (active). Under `Oc1ccc(-c2nc3ccc(Cl)cn3c2Nc2ccc(Cl)cc2)cc1` stands 16% (active); under `O=C(C1CCCN(S(=O)(=O)c2cccc3nsnc23)C1)N1CCN(c2ccccc2)CC1` (stereo unspecified), 79%; under `Cc1nc(NC2CCN(Cc3nnnn3Cc3ccc4c(c3)OCO4)CC2)[nH]c(=O)c1C`, 94%. Under `Cc1ccc(-c2nc3n(n2)C(=O)CC(c2ccc(C)cc2)S3)cc1` (stereo unspecified) stands 90%; under `COc1cc2c(cc1NC(=O)COc1ccc(Cl)cc1Br)oc1ccccc12`, 51%; under `Cc1ccc2sc(N3CCN(C(=O)CCS(=O)(=O)c4ccc(Cl)cc4)CC3)nc2c1C`, 64%.

Regarding `COc1ccc2oc(=O)c(C(=O)N3CCN(c4ccc(C)cc4)CC3)cc2c1`, the survival was 91%.

With `COc1ccc(CNC(=O)CSCc2nc(-c3ccccc3F)oc2C)cc1`, the survival was 67%. For `CCOc1cccc2sc(N(Cc3cccnc3)C(=O)c3ccco3)nc12` the value was 77%.

On to `COc1ccc(NC(=O)c2nn(C)c3c2CS(=O)(=O)c2ccccc2-3)cc1Cl`, for which the survival was 56% (active). Under `Cc1ccc(NC(=O)CCc2nc3cccnc3n2-c2ccccc2)cc1` stands 80%. `N#CC1=C(N)SC(N)=C(C#N)C1c1ccc(O)cc1`: the survival was 82%.

In the case of `Cn1c(=O)c(=O)n(C)c2cc(N3CCOCC3)c(NS(=O)(=O)c3ccc(Cl)cc3)cc21`, the survival is -1% (active). Under `COc1ccc(OC)c(CNCc2c(C(=O)O)n(Cc3ccccc3)c3cc(OC)ccc23)c1` stands 77%; under `CCOCCc1nn2c(=O)cc(COC(=O)c3ccco3)nc2s1`, 88%; under `CN1C(C(=O)Nc2ccc(F)cc2F)=CC(c2cccs2)=NS1(=O)=O`, 99%. For `O=C(c1ccc(F)cc1)n1nc(-c2ccccc2)nc1NCc1ccco1` the value was 18% (active); for `COc1cccc(-c2cc(C(=O)Nc3c(C)nn(Cc4ccccc4Cl)c3C)no2)c1`, 34% (active).

Regarding `COc1ccc(NC(=O)c2csnn2)cc1Cl`, the survival is 86%. On to `Cc1ccc2oc(=O)n(CCNC(=O)Nc3ccc(Cl)cc3)c2c1`, for which the survival is 72%. For `CC1=C(C#N)C(=O)NC(C)(C)C1`, the survival is 76%. Regarding `COc1cc(C(CC(=O)Nc2ccc(Br)cn2)N2Cc3ccccc3C2=O)cc(OC)c1OC` (stereo unspecified), the survival was 78%. Under `COc1ccc(Cn2ccc3nc(C)c(C(=O)NCc4ccc(C)cc4)cc3c2=O)cc1` stands 60%; under `O=C(COc1ccccc1[N+](=O)[O-])Nc1ccc(-c2nc3ccccc3s2)cc1`, 63%; under `COc1cccc(NC(=O)CCS(=O)(=O)c2ccc3c(c2)oc(=O)n3C)c1`, 89%. As to `Cc1n[nH]c(C)c1S(=O)(=O)N(CC(=O)NCc1ccccc1Cl)c1ccc(C(C)C)cc1`, the survival was 52%. Take `COc1cccc(CNC(=O)C(=O)NCC(c2ccco2)S(=O)(=O)c2cccs2)c1` (stereo unspecified): the survival is 94%. For `CCn1cc(C(=O)NCc2ccc(F)cc2)c(=O)c2cc(S(=O)(=O)N(C)C)ccc21` the value was 81%; for `COc1ccc(-n2nnnc2SCC(=O)NCCc2ccccc2)cc1`, 53%; for `CCOC(=O)Cn1c(C2CC(=O)N(c3ccc(C)cc3)C2)nc2ccccc21` (stereo unspecified), 66%. For `Cc1ccc(-c2ccc(=O)n(CC(=O)NCCc3ccc(Cl)cc3)n2)cc1` the value was 69%; for `CC(C(=O)O)N1CCCCC1` (stereo unspecified), 79%. On to `Cc1ccc(C)c(NC(=O)CSc2nc(-c3ccccc3Cl)nc3c2Cc2c(CO)cnc(C)c2O3)c1`, for which the survival is 118%. With `COc1ccc(N2CCN(c3oc(/C=C/c4cc(OC)c(OC)c(OC)c4)nc3C#N)CC2)cc1`, the survival was 49% (active).

For `CCN(CC)CCNC(=O)C(=O)NCC(c1cccnc1)N1CCN(c2ccc(F)cc2)CC1` (stereo unspecified), the survival was 79%. For `Cc1ccc2nc(Cl)c3cc(C(=O)NC4CCC(C)CC4)sc3c2c1` (stereo unspecified), the survival is 57%. Take `CC(C)Oc1ccc(CNC(=O)c2cccc(NC(=O)N3CCSc4ncccc43)c2)cc1`: the survival is 88%. For `CC1CN(C(=O)N2CCC(C(=O)NCCC3=CCCCC3)CC2)c2cc(Cl)ccc2O1` (stereo unspecified) the value was 65%; for `Cc1ccc(OCC(=O)Nc2cccc(-c3nc4ccccc4o3)c2C)cc1C`, 55% (active). `Cc1ccccc1Nc1c(-c2ccncc2)nc2ccc(Cl)cn12`: the survival was 118%.

As for `Cc1cccc(N(C)S(=O)(=O)c2nnc(NC(=O)C(C)(C)C)s2)c1`, the survival was 99%. With `CCN1C(=O)C2C(c3ccc(OC)cc3)NC(CC)(C(=O)OC)C2C1=O` (stereo unspecified), the survival was 56%. In the case of `Cc1cc(C)c2nc(N(Cc3cccnc3)C(=O)CCS(=O)(=O)c3ccccc3)sc2c1`, the survival was 83%.

`CCOc1cc(C(=O)Nc2cccc3cccnc23)cc(OCC)c1OCC`: the survival is 10% (active).

For the molecule `COc1ccc(Cn2c(=O)c3oc4ccccc4c3n(Cc3cccc(C)c3)c2=O)cc1`, the survival was 64%. Take `CC1CCN(c2cc3c(cc2F)c(=O)c(S(=O)(=O)c2cccc(Cl)c2)cn3Cc2ccccc2)CC1`: the survival is 80%.

Regarding `CCc1ccc(S(=O)(=O)Nc2cccc(-c3ccc(OC)nn3)c2)s1`, the survival is 76%. Under `O=C(COc1ccc(S(=O)(=O)N2CCCC2)cc1)N1CCCC1` stands 91%; under `CCOc1ccc(Nc2nc(C)c(NC(=O)c3ccc(C)cc3)c(Nc3ccc(OCC)cc3)n2)cc1`, 123%. Under `CC(C)(C)NC(=O)CSc1nc(-c2ccc(F)cc2)cc(C(F)(F)F)n1` stands 72%; under `CCc1ccc(NC(=O)CC2C(=O)OCCN2CC)cc1` (stereo unspecified), 5% (active); under `COc1cccc(CNC(=O)c2cnc(N3CCCCC3)c3ccccc23)c1`, 86%.

As for `CCCC(=O)Nc1nc2ccc(S(C)(=O)=O)cc2s1`, the survival is 93%.

On to `Cc1ccc(S(=O)(=O)Nc2ccc(-c3ccc(N4CCCCCC4)nn3)cc2)c(C)c1`, for which the survival was 70%.

For `COc1ccc(N(CC(C)C)S(=O)(=O)c2nnc(NC(=O)c3cccs3)s2)cc1`, the survival is 42% (active). For `CCOC(=O)Cc1nnc2c(Nc3cc(C)ccc3C)nc3nonc3n12` the value was 101%. As for `CN1C(=O)c2ccccc2Sc2ccc(NC(=O)COc3ccc(F)cc3)cc21`, the survival is 87%. Under `Cc1ccc2c(c1)c(=O)c(S(=O)(=O)c1ccc(F)cc1)cn2CC(=O)Nc1ccc2c(c1)OCO2` stands 70%; under `Cc1ccc(C2c3c(-c4ccccc4O)n[nH]c3C(=O)N2CCCO)cc1` (stereo unspecified), 58%.

As for `COC(=O)c1scc(-c2ccc(C)cc2)c1S(=O)(=O)N1CCN(c2ccc(F)cc2)CC1`, the survival was -4% (active).

Turning to `CCC(C)c1ccc(OCC(=O)Nc2cccc(-c3nc4ncccc4o3)c2)cc1` (stereo unspecified), the survival was 19% (active). Consider `CCN(C(=O)Cn1c(SCC(=O)NCc2ccccc2)nc2ccccc21)c1cccc(C)c1`, for which the survival was 65%. In the case of `O=C(c1cccs1)N(Cc1cccnc1)c1nc2c(Cl)cccc2s1`, the survival is 82%.

Take `CC(=O)Nc1ccc2nc(SCCOc3ccccc3Cl)sc2c1`: the survival is 3% (active). Under `CCOCCCNC(=O)CN1C(=O)COc2ccc(S(=O)(=O)N3CCCC3)cc21` stands 87%; under `COc1cccc(/C=N/NC(=O)COc2c(C)cccc2C)c1O`, 88%; under `Cc1ccc2nc(Nc3ccc(C)c(F)c3)c3nncn3c2c1`, 38% (active). For `O=S(=O)(c1ccccc1)c1nc(-c2cccs2)oc1N1CCCCC1` the value was 116%; for `O=C(NCc1ccc2c(c1)CCN2C(=O)c1ccc(F)cc1)c1c(F)cccc1F`, 85%. For the molecule `CCC(C(=O)NCc1ccccc1OC)n1nc(C)n2c(cc3occc32)c1=O` (stereo unspecified), the survival was 80%. Consider `COc1cccc(C(=O)Nc2nc3nc(C)c(Cc4ccccc4)c(=O)n3[nH]2)c1`, for which the survival is 104%. Under `CCc1ccc(NS(=O)(=O)c2ccc3[nH]cc(C(=O)NCCc4ccccc4)c(=O)c3c2)cc1` stands 87%; under `Cc1ccc(C(=O)Nc2nc3n(n2)C(c2ccccc2)C=C(c2ccccc2)N3)cc1` (stereo unspecified), 57%; under `COc1cc(C(=O)NCCSc2c(-c3ccccc3)[nH]c3ccccc23)cc(OC)c1OC`, 68%.

For `Cc1ccc(-c2nnc(SCC(=O)NCCC(C)C)nc2-c2ccc(C)cc2)cc1`, the survival is 104%. For `Cc1ccc(S(=O)(=O)Nc2cc3c(cc2NCc2ccccc2)n(C)c(=O)n3C)cc1` the value was 73%.

With `CCCN1C(=O)C2(c3ccccc31)c1c(oc3ccccc3c1=O)C(=O)N2CCCOC(C)C` (stereo unspecified), the survival is 48%. Under `Cc1ccccc1OCC(=O)Nc1ccc(S(=O)(=O)Nc2ncccn2)cc1` stands 133%.
